Experimental findings from PubChem BioAssay are described below.

Experiment [1] is described as follows: inhibitors of TNFa-induced NFkB p65 translocation, primary screen, imaging, HUVEC, MLSMR starter and 10KST1 sets (AID 438;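 active = inhibition above 20% together with a positive visual image hit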;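 also: compound added about 3h40 before a 20 min TNFalpha stimulation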;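 as to inhibition: signal is the nuclear over cytoplasmic p65 intensity ratio per well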). The conditions noted are these: HUVEC TNFa-induced p65 nuclear translocation; cell count: measured here: nuclei count (cytotoxicity indicator), at 2.08 µM; inhibition: at 2 µM, stronger effect = higher value, 0% TNFa-plus-vehicle, 100% no-TNFa wells.

Experiment [2] is described as follows: reduction of polyQ htt aggregates in cells – imaging, exon1htt(103Q)mCFP cells, high-content imaging, primary screen (AID 483;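 active = visual image review flags a hit and inhibition of aggregation exceeds 20%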;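 also: compound exposure lasted 3 days before fixation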;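 as to nuclei count: percent of the per-plate median nuclei count of sample wells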). The note with it: exon1htt(103Q)mCFP cell line, aggregate imaging, at 2 µM; inhibition of aggregation: stronger effect = higher value; nuclei count: measured here: cell count, toxicity.
Experiment [3] can be described thus: endothelial E-selectin expression blockers – imaging, HUVEC, immunofluorescence, MLSMR starter and 10KST1 sets, primary screen (AID 487;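 active = visually confirmed hit in the image check and inhibition above 20%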;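 as to inhibition: signal is fraction of cell area covered by stained E-selectin grains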;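 as to nuclei count: 100% = median nuclei count of all wells on the same plate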). The conditions noted are these: HUVEC TNFalpha-induced E-selectin immunofluorescence imaging, at 2 µM; inhibition: stronger effect = higher value; nuclei count: measured here: cell number, toxicity.
A short description of experiment [4]: Primary imaging screen for DUSP6 inhibitors that restore phospho-Erk in transfected HeLa cells, chemical complementation (AID 609;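 active = compounds giving at least 50% inhibition in the cell-based MKP-3 phosphatase rescue imaging test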;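 as to inhibition: phospho-Erk level distribution per well compared with pooled transfected vehicle control wells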). The conditions noted are these: HeLa MKP-3 transfected, phospho-Erk imaging KS statistic, at 10 µM, cells stimulated with TPA for 15 min.
Experiment [5] concerns the target Dual specificity protein phosphatase 6 (Homo sapiens) (UniProt Q16828). Described as above. The note with it: HeLa MKP-3 transfected, phospho-Erk imaging KS statistic; at 10 µM; stronger effect = higher value; cells stimulated with TPA for 15 min.
Experiment [6] concerns the target Voltage-gated potassium channel subunit beta-2 (Rattus norvegicus) (UniProt P62483). Nature of the experiment: inhibitors of rat Kvbeta2 reductase activity – biochemical, NADPH fluorescence, primary screen (AID 622;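 active = fluorescence slope higher than the sample average by over 3 SD, cut at about -0.22 in these data, passing the limit was not always enough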;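 also: slope of raw intensity against log time taken from 70 to 1610 s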). The note with it: recombinant KvBeta, 4-cyanobenzaldehyde reduction, at 10 µM, stronger effect = higher value.
Experiment [7] has the same target. In words: enhancers of rat Kvbeta2 NADPH turnover – biochemical, NADPH fluorescence, primary screen (AID 623;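 active = NADPH fluorescence slope more negative than the mean of all samples by about 3 SD, 99.7% confidence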;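 also: fluorescence intensity change per second fitted from 20 to 320 s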). The note with it: Recombinant KvBeta, NADPH fluorescence decrease slope, 10 min; at 10 µM; stronger effect = lower value.
Experiment [8] addresses Alpha-2C adrenergic receptor (Homo sapiens) (UniProt P18825). Nature of the experiment: compounds altering alpha2C-coupled GIRK flux – cell-based, HEK293 alpha2C/GIRK1/2, thallium flux, primary screen (AID 624;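 active = fluorescence slope after compound addition differing from the mean of all screened samples at 99.7% confidence, in either direction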;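 also: slope of fluorescence ratio to pre-addition baseline per second over 15 to 24 s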). The conditions noted are these: thallium flux BTC fluorescence, at 10 µM, actives lie on both sides.
Experiment [9] has as its target Muscarinic acetylcholine receptor M4 (Homo sapiens) (UniProt P08173). In words: M4-linked GIRK flux change, two-sided – cell-based, HEK293 M4/GIRK, thallium flux, BTC-AM, M4 allosteric agonist project, primary screen (AID 625;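 active = fluorescence slope after compound addition differing from the mean of all tested samples at 99.7% confidence, mostly higher but some lower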;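 also: thallium influx through GIRK channels coupled to M4 in HEK293 cells with BTC-AM dye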). The conditions noted are these: at 10 µM, actives lie on both sides.
Experiment [10] can be described thus: inhibitors of larval lipid processing in zebrafish, primary screen, whole organism, PED6 fluorescence, gall bladder and intestine (AID 686;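 active = a full or partial loss of lipid-probe fluorescence in the fish gall bladder, intestine or both, judged by eye; inactive = no fluorescence loss, or compound toxic to the fish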;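 also: larvae 5 to 7 days old with five fish per well; signal comes from phospholipase A2 cleavage of quenched PED6 carried via bile; overnight exposure to compound and PED6 before scoring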). The conditions noted are these: Zebrafish larvae PED6 lipid processing, fluorescence scoring; screened at 20 µM (by protocol).
The nature of experiment [11]: loss of swimming-algae plug formation – whole organism, Chlamydomonas reinhardtii, WT vs cilia-less mutant, absorbance, 96-well, primary screen (AID 463189;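 active = inhibition at or above 50% relative to wild type and mutant plate controls; inactive = inhibition below 50%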;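 also: 0% = wild type cc124 cells in DMSO and 100% = ciliumless bld1 mutant cells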). The conditions noted are these: Chlamydomonas reinhardtii gravitaxis, OD600 absorbance, 2 days; at 10 µM; stronger effect = higher value.
A short description of experiment [12]: blockers of RIG-like receptor reporter activation – cell-based, Sendai virus stimulus, luciferase, 10K MLSCN set, TLR/RLR signaling modifier project, primary screen (AID 602276;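 active = inhibition at or above 50% at 10 µM; inactive = inhibition below 50%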;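 also: firefly luciferase from ISG56 promoter only with Renilla not read in this screen; 0% = Sendai virus plus DMSO and 100% = medium plus DMSO without virus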). The conditions noted are these: HEK293 RL24 IRF3 luciferase reporter, at 10 µM, stronger effect = higher value. (A reporter such as luciferase makes a cellular process visible.)
The nature of experiment [13]: TLR3 IRF3 reporter activation blockers – cell-based, poly I:C stimulus, luciferase, 10K MLSCN set, primary screen (AID 602277). The conditions noted are these: HEK293-TLR3 RL24 IRF3 luciferase reporter, at 10 µM, stronger effect = higher value.
[14] abbreviates: measured here: cell density z-score.
The mark [15] stands for this setting: measured here: nuclear c-Myc green intensity z-score.
The mark [16] stands for this setting: measured here: nuclear pErk red intensity z-score, stronger effect = higher value.

The structures appear in SMILES notation. The source made the active and inactive calls.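 The calls were made as follows, unless noted: active = inhibition of the reporter signal at or above 50%; inactive = inhibition below 50%.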

The term inhibition denotes the drop in the measured response relative to a control, in per cent.

Muscarinic acetylcholine receptor M4 (Homo sapiens), sequence (P08173 whole entry, looked up): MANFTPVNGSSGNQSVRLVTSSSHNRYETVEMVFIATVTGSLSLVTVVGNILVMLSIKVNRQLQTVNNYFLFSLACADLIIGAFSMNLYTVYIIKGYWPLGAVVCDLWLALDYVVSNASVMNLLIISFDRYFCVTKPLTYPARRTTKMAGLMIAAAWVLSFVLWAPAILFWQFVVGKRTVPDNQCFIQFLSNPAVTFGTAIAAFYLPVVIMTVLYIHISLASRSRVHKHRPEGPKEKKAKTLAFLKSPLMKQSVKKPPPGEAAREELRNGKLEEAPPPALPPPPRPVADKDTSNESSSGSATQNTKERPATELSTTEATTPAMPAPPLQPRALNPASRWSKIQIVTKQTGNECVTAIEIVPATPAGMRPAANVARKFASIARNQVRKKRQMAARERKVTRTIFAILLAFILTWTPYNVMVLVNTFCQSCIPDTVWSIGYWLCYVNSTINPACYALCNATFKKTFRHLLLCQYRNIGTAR
Dual specificity protein phosphatase 6 (Homo sapiens), sequence (Q16828 whole entry, looked up): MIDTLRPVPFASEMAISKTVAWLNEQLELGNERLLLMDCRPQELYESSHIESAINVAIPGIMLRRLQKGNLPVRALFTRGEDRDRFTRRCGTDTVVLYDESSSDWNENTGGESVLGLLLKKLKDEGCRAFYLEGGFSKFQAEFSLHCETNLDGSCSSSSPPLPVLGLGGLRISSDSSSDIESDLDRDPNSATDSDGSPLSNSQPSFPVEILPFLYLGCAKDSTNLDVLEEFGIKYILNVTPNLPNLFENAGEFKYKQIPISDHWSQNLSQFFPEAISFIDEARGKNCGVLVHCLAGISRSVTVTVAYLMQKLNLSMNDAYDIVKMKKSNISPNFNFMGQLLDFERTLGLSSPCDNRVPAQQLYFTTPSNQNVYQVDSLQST
Alpha-2C adrenergic receptor (Homo sapiens), sequence (P18825 whole entry, looked up): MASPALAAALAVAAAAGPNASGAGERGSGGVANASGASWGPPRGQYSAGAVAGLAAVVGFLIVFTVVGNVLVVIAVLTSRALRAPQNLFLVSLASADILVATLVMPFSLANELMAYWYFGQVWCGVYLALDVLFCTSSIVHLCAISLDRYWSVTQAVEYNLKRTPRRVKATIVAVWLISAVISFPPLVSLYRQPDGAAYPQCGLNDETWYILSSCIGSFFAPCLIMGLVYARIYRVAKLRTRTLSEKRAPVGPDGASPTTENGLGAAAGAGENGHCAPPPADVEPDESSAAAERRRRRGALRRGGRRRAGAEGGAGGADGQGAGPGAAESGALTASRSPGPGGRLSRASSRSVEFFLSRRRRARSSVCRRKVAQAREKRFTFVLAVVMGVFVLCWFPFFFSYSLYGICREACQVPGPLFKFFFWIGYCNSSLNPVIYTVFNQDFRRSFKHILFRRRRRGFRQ
Voltage-gated potassium channel subunit beta-2 (Rattus norvegicus), sequence (P62483 whole entry, looked up): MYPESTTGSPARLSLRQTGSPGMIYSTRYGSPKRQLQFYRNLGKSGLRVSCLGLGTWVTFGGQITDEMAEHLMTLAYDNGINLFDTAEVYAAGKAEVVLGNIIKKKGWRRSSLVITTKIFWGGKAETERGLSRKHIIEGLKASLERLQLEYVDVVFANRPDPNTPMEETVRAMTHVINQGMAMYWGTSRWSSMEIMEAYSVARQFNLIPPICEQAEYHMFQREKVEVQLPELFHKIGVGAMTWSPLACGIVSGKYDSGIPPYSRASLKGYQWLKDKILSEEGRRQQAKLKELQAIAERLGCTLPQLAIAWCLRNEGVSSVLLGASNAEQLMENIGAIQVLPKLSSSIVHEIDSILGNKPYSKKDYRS

As for `CC(=N\O)/C(CN(C)C)=N/O`, the cell count in experiment [1] came to 593. For the same compound, the inhibition in [1] is -2.4% (inactive); in experiment [3], -11.6% (inactive); in experiment [5], -0.233% (inactive); in experiment [11], -6.2% (inactive); in [12], -13.1% (inactive); in [13], 1.97% (inactive). The inhibition of aggregation in experiment [2] was -2.9% (inactive). Also, the values for the nuclei count in [2] and in [3] were 86.5% and 131%, respectively. The z-score in [4] (setting [14]) is 0.774; in experiment [4] (setting [15]), -0.0101; in [4] (setting [16]), -0.876. In addition, the fluorescence slope in [6] was -0.49 (inactive); in [9], 0.00548 (inactive). Also, the NADPH fluorescence slope in experiment [7] is -6.9e-05 (inactive). The slope in [8] was 0.0061 (inactive). Besides, the compound was classed as inactive in experiment [10].
With `COC(=O)/C=c1/s/c(=C(/C#N)C(=O)N2CCOCC2)n(-c2ccccc2)c1=O`, the cell count in experiment [1] turned out to be 611. Further, the inhibition in experiment [1] was 1.5% (inactive); in [3], 7.3% (inactive); in [5] it was 1.63% (inactive); in [11] it was 21% (inactive); in [12], 15.2% (inactive); in experiment [13] it was 17.7% (inactive). In addition, in experiment [2], the inhibition of aggregation was -12.2% (inactive). Besides, the nuclei count in [2] was found to be 98.4%; in [3], 119%. Besides, the z-score in experiment [4] (setting [14]) is 0.31; in [4] (setting [15]), -0.164; in [4] (setting [16]), -0.787. Besides, the fluorescence slope in [6] is -0.479 (inactive); in experiment [9], 0.00508 (inactive). In addition, the NADPH fluorescence slope in experiment [7] is -5e-05 (inactive). Moreover, in experiment [8], the slope was 0.0052 (inactive). For the same compound, the compound was called inactive in experiment [10].
In the case of `Cc1cn2c(-c3ccncc3)nnc2s1`, the cell count in experiment [1] is 443. In addition, the inhibition was -7.7% (inactive) in experiment [1]; -73.4% (inactive) in experiment [3]; 22.3% (inactive) in [5]; -0.946% (inactive) in [11]; 4.57% (inactive) in experiment [12]; 19.6% (inactive) in experiment [13]. In addition, the inhibition of aggregation in experiment [2] is 5.7% (inactive). The results for the nuclei count in experiment [2] and in experiment [3] were 88.7% and 142%, respectively. In addition, the results for the z-score in experiment [4] (setting [14]), in experiment [4] (setting [15]) and in [4] (setting [16]) were 1.88, 0.607 and -1.91, respectively. In addition, the fluorescence slope in experiment [6] is -0.491 (inactive); in [9], 0.00508 (inactive). For the same compound, in [7], the NADPH fluorescence slope was -0.000121 (inactive). The slope in [8] was 0.0059 (inactive). The call in experiment [10] was inactive.
For the compound `Cc1ccc(SCc2[nH]nc3c2C(c2ccc(C)o2)C(C#N)=C(N)O3)cc1` (stereo not given), in [1], the cell count was found to be 571. In addition, the inhibition in [1] is -2.5% (inactive); in experiment [3], -2.7% (inactive); in experiment [5], 24% (inactive); in [11], 25.7% (inactive); in experiment [12], -13.7% (inactive); in experiment [13], -11.1% (inactive). Besides, the inhibition of aggregation in experiment [2] was 15.4% (inactive). Also, the nuclei count stood at 62.4% in [2] and 91.7% in experiment [3]. Further, the values for the z-score in experiment [4] (setting [14]), in experiment [4] (setting [15]) and in [4] (setting [16]) were -2.32, 1.82 and 1.99, respectively. In addition, the fluorescence slope is -0.515 (inactive) in experiment [6] and 0.00561 (inactive) in experiment [9]. Also, the NADPH fluorescence slope in [7] was -5.6e-05 (inactive). In experiment [8], the slope is 0.0059 (inactive). Also, in experiment [10], the outcome was inactive.
With `C/C(=N\O)C(=O)NCCCNCCCN(C)C`, in experiment [1], the cell count is 609. Also, the inhibition in [1] was -2.7% (inactive); in experiment [3] it was -42% (inactive); in experiment [5], -3.95% (inactive); in experiment [11] it was -5.12% (inactive); in experiment [12], 15.3% (inactive); in experiment [13], 20.9% (inactive). For the same compound, the inhibition of aggregation in experiment [2] is -14.3% (inactive). Also, the nuclei count in experiment [2] came to 109%; in experiment [3], 115%. For the same compound, the results for the z-score in experiment [4] (setting [14]), in experiment [4] (setting [15]) and in experiment [4] (setting [16]) were -1.26, 0.664 and -0.264, respectively. Besides, the fluorescence slope in experiment [6] was -0.495 (inactive); in experiment [9], 0.00686 (inactive). Moreover, in experiment [7], the NADPH fluorescence slope was -5.8e-05 (inactive). Also, the slope in experiment [8] was 0.0053 (inactive). The call in experiment [10] was inactive.
